# According to the OligoGym collection:
# Tests used:
# Test in all cases: pooled miR-30 sensor sort-seq; sequence = guide strand
# Conditions in all cases: shRNA
# C19orf26 = biological target: C19orf26
# C19orf43 = biological target: C19orf43
# C19orf48 = biological target: C19orf48
# C19orf33 = biological target: C19orf33
# Further: reference of the scale not given here.
sequence,measurement,setting,value
TTGTCCAGGTAGGTGGTGGTGG,sensor-assay potency score (higher = more potent),C19orf26,-0.893
TAAATAGTTATGTACATCGCAG,sensor-assay potency score (higher = more potent),C19orf43,-0.74
TTATCCACCTTCTCCTGGGTGT,sensor-assay potency score (higher = more potent),C19orf48,-0.455
TTGTCCTGCGTCTTGCGGCTCT,sensor-assay potency score (higher = more potent),C19orf26,-0.61
TCCGTGTCCGAATCGCTGGAGC,sensor-assay potency score (higher = more potent),C19orf33,-1.74
ATCATCGTCACCGCACTGGTGA,sensor-assay potency score (higher = more potent),C19orf43,-0.305
